Data on 20 molecules can be found in PubChem BioAssay.

Assay [1] can be described thus: antimalarial activity against Dd2 strain (AID 2302;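 active = growth inhibition above 50% at the single 2 µM test dose, taken to imply half-maximal potency below 2 µM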;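 also: 0% = DMSO untreated growth and 100% = chloroquine plus artemisinin killed control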). The note with it: P. falciparum Dd2 in RBCs, LDH growth readout, 72 h; at 2 µM; hits give high values.
Assay [2] is described as follows: HepG2 cytotoxicity, primary screen, cytotoxicity control for P. falciparum antimalarial project, cell-based, ATP luminescence (AID 2303;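 active = inhibition above 50%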;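 also: 0% = DMSO wells and 100% = digitonin-killed cells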). The note with it: HepG2 viability, 24-48 h, at 10 µM, hits give high values.
Assay [3] concerns the target L-lactate dehydrogenase (Plasmodium falciparum (isolate CDC / Honduras)) (UniProt Q27743). Description: PfLDH activity inhibition – cell lysate, 3D7 strain, counter-screen for P. falciparum growth inhibition project (AID 2304).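 Also: 0% = vehicle and 100% = reference inhibitor.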 The note with it: P. falciparum 3D7 crude extract, LDH APAD/NBT absorbance; at 2 µM; hits give high values.
The nature of assay [4]: inhibition of 3D7 malaria parasite growth – strain 3D7 (AID 2306).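 Also: 0% = DMSO wells and 100% = chloroquine plus artemisinin control wells.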 Particulars: P. falciparum 3D7 erythrocytic growth, LDH absorbance, 72 h; at 2 µM; hits give high values.
Assay [5] addresses Calcium-dependent protein kinase 1 (Plasmodium falciparum (isolate 3D7)) (UniProt P62344). Description: PfCDPK1 kinase inhibitors, biochemical, TCAMS library (AID 1159585; cut-off not given, nearly all actives have IC50 up to about 0.98 µM;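 also: inhibitors leave more ATP so luminescence rises with inhibition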). Particulars: recombinant PfCDPK1, Kinase-Glo ATP depletion luminescence. (Kinase-Glo measures the ATP left after a reaction by luminescence.)
Assay [6] has as its target Plasmodium falciparum protein kinase 6 (PK6, PF3D7_1337100) (UniProt Q8IDW1). Nature of the assay: PfPK6 kinase inhibitors, biochemical, TCAMS library (AID 1159586). Particulars: recombinant PfPK6, Kinase-Glo ATP depletion luminescence.
Assay [7] concerns the target Protein kinase 7 (PK7), Plasmodium falciparum 3D7 (PF3D7_0213400) (UniProt Q7YTF7). Description: inhibition of Plasmodium PK7 catalytic activity – biochemical, TCAMS antimalarial set, Kinase-Glo luminescence (AID 1159587). The note with it: recombinant PfPK7, Kinase-Glo ATP depletion luminescence.
Assay [8] addresses Calcium-dependent protein kinase 4 (Plasmodium falciparum (isolate 3D7)) (UniProt Q8IBS5). Description: PfCDPK4 kinase inhibitors, biochemical, TCAMS library (AID 1159588; cut-off not given, nearly all actives have IC50 up to about 0.91 µM). Particulars: recombinant PfCDPK4, Kinase-Glo ATP depletion luminescence.

Unmarked numbers belong to inactive results. For some of these results: Entries with a potency or affinity are not part of this list. Active and inactive are the calls of the source. Unless noted, no rule for the calls is given here.

Chain of Calcium-dependent protein kinase 4 (Plasmodium falciparum (isolate 3D7)) (Q8IBS5 whole entry, looked up): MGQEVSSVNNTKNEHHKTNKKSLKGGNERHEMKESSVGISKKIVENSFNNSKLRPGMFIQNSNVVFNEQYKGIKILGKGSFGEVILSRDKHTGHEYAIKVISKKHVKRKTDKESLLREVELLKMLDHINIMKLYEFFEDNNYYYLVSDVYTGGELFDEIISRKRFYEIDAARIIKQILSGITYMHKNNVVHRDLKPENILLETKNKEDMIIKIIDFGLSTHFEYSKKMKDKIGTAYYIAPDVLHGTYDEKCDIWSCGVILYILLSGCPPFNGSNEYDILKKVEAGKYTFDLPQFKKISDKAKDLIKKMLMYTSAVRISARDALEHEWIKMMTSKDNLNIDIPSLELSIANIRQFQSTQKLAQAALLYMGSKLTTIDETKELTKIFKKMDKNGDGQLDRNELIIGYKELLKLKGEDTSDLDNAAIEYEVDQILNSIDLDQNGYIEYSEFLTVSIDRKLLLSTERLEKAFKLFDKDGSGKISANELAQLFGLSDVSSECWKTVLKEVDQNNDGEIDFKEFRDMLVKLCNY
Chain of Plasmodium falciparum protein kinase 6 (PK6, PF3D7_1337100) (Q8IDW1 1-305): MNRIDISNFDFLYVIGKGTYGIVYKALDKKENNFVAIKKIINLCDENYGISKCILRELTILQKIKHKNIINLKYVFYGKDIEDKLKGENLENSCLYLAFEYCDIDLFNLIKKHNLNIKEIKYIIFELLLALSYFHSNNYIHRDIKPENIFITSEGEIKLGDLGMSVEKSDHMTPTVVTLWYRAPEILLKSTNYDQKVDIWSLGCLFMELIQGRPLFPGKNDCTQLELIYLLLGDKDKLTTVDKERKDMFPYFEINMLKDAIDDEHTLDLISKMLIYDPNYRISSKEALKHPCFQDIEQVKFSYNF
Chain of L-lactate dehydrogenase (Plasmodium falciparum (isolate CDC / Honduras)) (Q27743 whole entry, looked up): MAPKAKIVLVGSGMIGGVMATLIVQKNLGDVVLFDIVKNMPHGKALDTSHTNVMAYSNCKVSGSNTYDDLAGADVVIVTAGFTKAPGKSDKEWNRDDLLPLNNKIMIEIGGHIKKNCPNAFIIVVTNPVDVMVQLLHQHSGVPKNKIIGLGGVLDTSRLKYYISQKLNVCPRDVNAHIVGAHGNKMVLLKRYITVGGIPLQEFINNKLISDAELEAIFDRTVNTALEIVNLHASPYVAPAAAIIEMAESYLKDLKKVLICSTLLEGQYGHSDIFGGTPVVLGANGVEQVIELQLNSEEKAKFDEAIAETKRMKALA
Chain of Calcium-dependent protein kinase 1 (Plasmodium falciparum (isolate 3D7)) (P62344 whole entry, looked up): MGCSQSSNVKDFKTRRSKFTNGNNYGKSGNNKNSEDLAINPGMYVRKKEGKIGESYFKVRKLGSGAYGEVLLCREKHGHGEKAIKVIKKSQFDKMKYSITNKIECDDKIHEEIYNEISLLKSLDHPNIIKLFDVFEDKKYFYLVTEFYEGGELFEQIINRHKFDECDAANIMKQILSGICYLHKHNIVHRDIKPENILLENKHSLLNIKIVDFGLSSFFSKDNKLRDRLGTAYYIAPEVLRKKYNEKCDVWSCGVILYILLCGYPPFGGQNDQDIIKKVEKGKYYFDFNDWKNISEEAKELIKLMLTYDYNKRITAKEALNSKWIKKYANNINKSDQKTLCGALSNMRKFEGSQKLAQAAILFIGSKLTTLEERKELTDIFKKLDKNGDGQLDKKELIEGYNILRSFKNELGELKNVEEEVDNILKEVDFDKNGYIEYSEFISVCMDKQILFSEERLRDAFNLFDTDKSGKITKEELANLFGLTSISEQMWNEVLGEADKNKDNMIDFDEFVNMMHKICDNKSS
Chain of Protein kinase 7 (PK7), Plasmodium falciparum 3D7 (PF3D7_0213400) (Q7YTF7 1-343): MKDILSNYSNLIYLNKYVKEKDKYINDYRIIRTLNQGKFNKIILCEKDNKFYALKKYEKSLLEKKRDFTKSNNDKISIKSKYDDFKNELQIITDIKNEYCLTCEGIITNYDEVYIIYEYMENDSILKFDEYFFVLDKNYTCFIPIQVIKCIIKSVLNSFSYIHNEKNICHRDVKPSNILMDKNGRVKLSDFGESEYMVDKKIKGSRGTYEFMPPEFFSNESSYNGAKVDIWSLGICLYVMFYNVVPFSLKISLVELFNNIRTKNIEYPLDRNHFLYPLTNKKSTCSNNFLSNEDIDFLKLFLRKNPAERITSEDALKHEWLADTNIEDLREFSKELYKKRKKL

By inhibition is commonly meant the relative decrease from the control value, in per cent. As for `Cc1csc(-c2nonc2NC(=O)COc2ccccc2C(C)C)n1`, the growth inhibition in assay [1] was 85% (active); in assay [4] it was 90% (active). Besides, the inhibition in assay [2] was 14%; in assay [3] it was -1%. The result in assay [5], in assay [6], in assay [7] and in assay [8] was inactive.

As for `COC(=O)Nc1cc(C(F)(F)F)ccc1N1CCCC(NS(=O)(=O)c2ccc(C(C)(C)C)cc2)C1` (stereo not given), the growth inhibition in assay [1] is 90% (active); in assay [4], 97% (active). For the same molecule, the inhibition in assay [2] was -8%; in assay [3], -5%. Further, the outcome in assay [5], in assay [6], in assay [7] and in assay [8] was inactive.

Take `O=c1cc(NCCCNCc2cc3ccc(Br)cc3s2)[nH]c2ccccc12`: the growth inhibition in assay [1] is 8%; in assay [4], 92% (active). The inhibition is 18% in assay [2] and -2% in assay [3]. The outcome in assay [5], in assay [6], in assay [7] and in assay [8] was inactive.

For `O=C(Cn1c(CCc2cccc(F)c2F)cc(=O)c2cccnc21)N(CCCn1ccnc1)Cc1ccc(-c2ccc(C(F)(F)F)cc2)cc1`, the values for the growth inhibition in assay [1] and in assay [4] were 47% and 96% (active), respectively. Besides, the figures for the inhibition in assay [2] and in assay [3] were 38% and -3%, respectively. The outcome in assay [5], in assay [6], in assay [7] and in assay [8] was inactive.

Regarding `O=c1[nH]c2c(cc1CNC1CCCCC1)c(-c1cccc(F)c1)nn2-c1ccccc1`, the results for the growth inhibition in assay [1] and in assay [4] were 89% (active) and 95% (active), respectively. For the same molecule, the inhibition is 6% in assay [2] and 7% in assay [3]. In addition, the result in assay [5], in assay [6], in assay [7] and in assay [8] was inactive.

As to `CCCCCCCCCn1c(NCc2cc(Cl)ccc2O)nc2ccccc21`, the growth inhibition was 92% (active) in assay [1] and 97% (active) in assay [4]. In addition, the inhibition was 13% in assay [2] and -4% in assay [3]. In addition, the outcome in assay [5], in assay [6], in assay [7] and in assay [8] was inactive.

Turning to `Cc1cc(N2CCCC2)nc(Nc2ccc(NC(=O)c3ccc(Br)o3)cc2)n1`, the growth inhibition in assay [1] was 57% (active); in assay [4], 99% (active). The inhibition is 17% in assay [2] and 0% in assay [3]. Moreover, the outcome in assay [5], in assay [6], in assay [7] and in assay [8] was inactive.

Turning to `Cc1ccc(NC(=O)c2ccc(C(=O)NC3CCN(CC4CCCCC4)CC3)cc2)cc1`, the growth inhibition in assay [1] is 0%; in assay [4], 93% (active). Moreover, the values for the inhibition in assay [2] and in assay [3] were 36% and -6%, respectively. In addition, the outcome in assay [5], in assay [6], in assay [7] and in assay [8] was inactive.

For the molecule `C[C@@H](Nc1nc(NCc2ccccc2)c2sccc2n1)c1ccccc1`, the growth inhibition in assay [1] is 75% (active); in assay [4] it was 91% (active). Further, the inhibition in assay [2] is 31%; in assay [3], -4%. The outcome in assay [5], in assay [6], in assay [7] and in assay [8] was inactive.

As to `Cc1cc(NN=Cc2ccccc2Cl)c2ccccc2n1`, the growth inhibition in assay [1] was 30%; in assay [4], 102% (active). Besides, the inhibition in assay [2] was -3%; in assay [3], 2%. For the same molecule, the result in assay [5], in assay [6], in assay [7] and in assay [8] was inactive.

With `O=C(/C=C/c1ccc(Cl)cc1Cl)NCCCCCN1CCC(c2c[nH]c3ccccc23)CC1`, the growth inhibition is 9% in assay [1] and 99% (active) in assay [4]. Also, the results for the inhibition in assay [2] and in assay [3] were 95% (active) and 1%, respectively. Besides, the result in assay [5], in assay [6], in assay [7] and in assay [8] was inactive.

Consider `N=C(N)c1ccc(OCc2cccc(COc3ccc(C(=N)N)cc3I)c2)c(I)c1`, for which the growth inhibition in assay [1] is 100% (active); in assay [4], 102% (active). Moreover, the results for the inhibition in assay [2] and in assay [3] were 7% and 2%, respectively. Moreover, the result in assay [5], in assay [6], in assay [7] and in assay [8] was inactive.

On to `NC(=NCCc1ccc(Cl)cc1)c1ccc(Cl)c(Cl)c1`, for which the growth inhibition in assay [1] was 42%; in assay [4], 100% (active). Further, the inhibition in assay [2] is 43%; in assay [3] it was -1%. Further, the outcome in assay [5], in assay [6], in assay [7] and in assay [8] was inactive.

As for `CCc1c(C(=O)NC2CCC(N3CCC(c4ccccc4OC)CC3)CC2)[nH]c2ccc(Br)cc12` (stereo not given), the growth inhibition in assay [1] was 98% (active); in assay [4], 101% (active). For the same molecule, the inhibition in assay [2] was 85% (active); in assay [3], -1%. Moreover, the outcome in assay [5], in assay [6], in assay [7] and in assay [8] was inactive.

Take `O=C(C=Cc1ccc(Cl)c(Cl)c1)NCCCCCN1CCCC(CCCNS(=O)(=O)c2cccc3cccnc23)C1` (stereo not given): the figures for the growth inhibition in assay [1] and in assay [4] were 16% and 96% (active), respectively. Besides, the figures for the inhibition in assay [2] and in assay [3] were 37% and 2%, respectively. In addition, the result in assay [5], in assay [6], in assay [7] and in assay [8] was inactive.

For the molecule `CC(O)CNc1nc2ccccc2n1CC(=O)Nc1cccc(C(=O)Nc2cccc(C(F)(F)F)c2)c1` (stereo not given), the growth inhibition in assay [1] was 95% (active); in assay [4], 99% (active). Moreover, the inhibition was 2% in assay [2] and 0% in assay [3]. The result in assay [5], in assay [6], in assay [7] and in assay [8] was inactive.

For `COc1ccc(-c2cc3ncnc(N4CCN(CCN5CCCC5)CC4)c3s2)cc1`, the growth inhibition is 90% (active) in assay [1] and 98% (active) in assay [4]. Further, the inhibition in assay [2] was 22%; in assay [3], -2%. Moreover, the outcome in assay [5], in assay [6], in assay [7] and in assay [8] was inactive.

Take `OC(CN(Cc1ccccc1)Cc1ccccc1)Cn1c2ccc(Cl)cc2c2cc(Cl)ccc21` (stereo not given): the growth inhibition in assay [1] is 95% (active); in assay [4], 89% (active). Also, the inhibition in assay [2] was 5%; in assay [3], 6%. The result in assay [5], in assay [6], in assay [7] and in assay [8] was inactive.

For the molecule `Fc1ccc2nc(-c3ccc(-c4ccc(CN5CCN(c6ccncc6)CC5)cc4)cc3)[nH]c2c1`, the results for the growth inhibition in assay [1] and in assay [4] were 101% (active) and 102% (active), respectively. Also, the inhibition in assay [2] is 37%; in assay [3], 6%. The outcome in assay [5], in assay [6], in assay [7] and in assay [8] was inactive.

For the molecule `C=CCOC(=O)N1CCC(CNCc2ccc(-c3cccc(-c4nc5c(C)cccc5[nH]4)c3)cc2)C1` (stereo not given), the growth inhibition is 99% (active) in assay [1] and 102% (active) in assay [4]. For the same molecule, the inhibition is 25% in assay [2] and -5% in assay [3]. In addition, the outcome in assay [5], in assay [6], in assay [7] and in assay [8] was inactive.
